Source: PubChem BioAssay (NCATS)
A number with no mark means an inactive call. Inconclusive results are not listed. A call without a number means that no potency is given here. Calls of active or inactive are those of the source. Calls come from the whole dose curve; as a rule, active = well fitted curve in the direction sought with a large enough effect; inconclusive = small, poorly fitted or top-dose-only effect, or another doubt; inactive = no such curve, though single readings can be large; an effect the other way counts as inactive or inconclusive.

Legend:
[1] = biological target: Glutathione peroxidase 1 (Homo sapiens) (UniProt P07203); assay: Primary qHTS Assay for Inhibitors of Recombinant Selenoprotein Glutathione Peroxidase 1 (GPX1) (AID 1845191); note: nearly all actives have a fitted effect of over 65% in size; note: potency is the fitted concentration of half-maximal effect
Glutathione peroxidase 1 (Homo sapiens), sequence (P07203 whole entry, looked up): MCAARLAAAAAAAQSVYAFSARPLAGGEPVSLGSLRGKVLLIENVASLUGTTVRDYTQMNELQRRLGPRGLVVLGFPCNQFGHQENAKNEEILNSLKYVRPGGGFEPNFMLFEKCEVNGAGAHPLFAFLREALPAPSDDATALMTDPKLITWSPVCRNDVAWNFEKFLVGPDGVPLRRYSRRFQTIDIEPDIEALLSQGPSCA
Outline: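 Recombinant GPX1 (10 nM final) was preincubated with compound for 30 min at room temperature, then reacted with 1 mM GSH, 0.5 mM CHP, 0.5 mM NADPH and 100 nM glutathione reductase; NADPH fluorescence (340/450 nm) was read at 0 and 15 min.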

[2] = biological target: Phospholipid hydroperoxide glutathione peroxidase GPX4 (Homo sapiens) (UniProt P36969); assay: Primary qHTS Assay for Inhibitors of Recombinant Selenoprotein Glutathione Peroxidase 4 (GPX4) (AID 1845192); note: nearly all actives have a fitted effect of over 65% in size; for activity change, negative = inhibition: series mostly up to about 50 µM
Phospholipid hydroperoxide glutathione peroxidase GPX4 (Homo sapiens), sequence (P36969 whole entry, looked up): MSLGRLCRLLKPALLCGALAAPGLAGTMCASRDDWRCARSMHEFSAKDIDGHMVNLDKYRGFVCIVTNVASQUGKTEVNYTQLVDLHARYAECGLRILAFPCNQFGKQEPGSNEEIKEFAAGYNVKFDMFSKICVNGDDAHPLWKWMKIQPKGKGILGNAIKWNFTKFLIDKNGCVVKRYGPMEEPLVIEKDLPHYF
Outline: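 GR-coupled readout: 100 nM GR, 1 mM GSH, 0.5 mM NADPH; NADPH fluorescence (ex 340/em 450 nm) read at t=0 and after 15 min RT. GPX4 200 nM, preincubated 30 min with compound; substrate 0.5 mM CHP.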

[3] = biological target: Luciferin 4-monooxygenase (Photinus pyralis) (UniProt P08659); assay: Primary firefly luciferase (FLuc) qHTS assay for identification of artifact compounds. (AID 1845220); note: nearly all actives have a fitted effect of over 60% in size; for activity change, negative = inhibition: series mostly up to about 54 µM
Outline: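 In this counter-screen for luciferase artifacts, test compounds met substrate (10 uM each luciferin and ATP) before 10 nM enzyme started the reaction. Light output was measured 5 min later.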

[4] = Primary fluorescence-based thiol-reactive (MSTI) qHTS assay for identification of artifact compounds. (AID 1845221);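 note: series mostly up to about 54 µM; thiol-reactive compounds lower the probe fluorescence signal; nearly all actives have a fitted effect of over 65% in size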
Outline: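 Compounds were incubated 1 h at room temperature in the dark with the MSTI probe (4 uM) in PBS pH 7.4, 2% DMSO. Signals were normalized between Acetyl-MSTI and MSTI.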

[5] = system: Nanoluciferase (engineered Oplophorus gracilirostris luciferase); assay: Primary Nanoluciferase (NLuc) qHTS assay for identification of artifact compounds. (AID 1845222);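 note: NLuc secreted into diluted conditioned medium of S16 cells; series mostly up to about 54 µM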
Outline: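 Using secreted nanoluciferase in S16 culture medium (0.22 um filtered, 1:55 dilution), compounds were preincubated 15 min at RT. Signal was generated with Nano-Glo reagent (1:100) over 5 min.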

[6] = Primary redox qHTS assay for identification of artifact compounds. (AID 1845223)
Outline: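 Amplex Red (25 uM) and HRP (250 mU/mL) in HBSS, with compounds for 15 min, then 250 uM DTT for 30 min, room temperature, dark. Fluorescence 525/598 nm read; normalized to DMSO and 10 uM DA3003; Hill fit.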

Row | SMILES | Potency [1] | Potency [2] | Potency [3] | Potency [4] | Potency [5] | Potency [6] | activity change, negative = inhibition [3] | activity change, negative = thiol reactive [4] | activity, negative = inhibition [5] | redox activity (% of DA3003) [6]
1 | COc1ccccc1OCCN1CC(COc2cccc3[nH]c4ccccc4c23)OCC1=O (stereo not drawn) | inactive | inactive | inactive | inactive | inactive | inactive | – | – | – | –
2 | C[C@H]1CC[C@@]2(OC1)O[C@H]1CC3[C@@H]4CC[C@@H]5C[C@@H](O[C@@H]6O[C@H](CO)[C@@H](O[C@@H]7O[C@@H](C)[C@H](O)[C@@H](O)[C@H]7O)[C@H](O)[C@H]6O[C@@H]6O[C@H](CO)[C@@H](O)[C@H](O)[C@H]6O)CC[C@]5(C)C4CC[C@]3(C)[C@H]1[C@@H]2C (stereo partly drawn) | inactive | inactive | – | – | – | – | 0.648% [at 11.6 µM] | 131% [at 11.5 µM] | 2.19% [at 11.6 µM] | -5.48% [at 11.5 µM]
3 | O=C(Nc1cccc2cccnc12)c1ccc(N2C(=O)[C@@H]3C4C=CC(C4)[C@@H]3C2=O)cc1 | inactive | inactive | inactive | inactive | inactive | inactive | – | – | – | –
4 | CNc1cccc(CCOc2ccc3c(c2)CN(CC(F)(F)F)C(=O)[C@H](CC(=O)O)C3)n1 | inactive | inactive | inactive | inactive | inactive | inactive | – | – | – | –
5 | COC(CCc1ccc(O)cc1)CC(=O)CCc1ccc(O)cc1 (stereo not drawn) | inactive | inactive | inactive | inactive | inactive | inactive | – | – | – | –
6 | CC(C)OC(=O)N1CCC(Oc2ncnc3c2cnn3-c2ccc(S(C)(=O)=O)cc2F)CC1 | inactive | inactive | inactive | inactive | inactive | inactive | – | – | – | –
7 | CO[C@H]1[C@@H](O)[C@H](O[C@H]2CC[C@@]3(C)C(CCC4C3CC[C@]35COC6(COC(=O)C6)C3CCC45O)C2)O[C@@H](C)[C@@H]1OC1OC(CO)C(OC2OC(CO)C(O)C(O)C2O)C(O)C1O (stereo partly drawn) | inactive | inactive | – | – | – | – | -4.26% [at 11.6 µM] | 77.5% [at 11.5 µM] | -0.128% [at 11.6 µM] | -0.0298% [at 11.5 µM]
8 | O=c1cc(N2CCN(c3cccc(C(F)(F)F)c3)CC2)[nH]c(=O)n1C1CCCCC1 | inactive | inactive | inactive | inactive | inactive | inactive | – | – | – | –
9 | CNCCCC1(c2ccccc2)OC(C)(C)c2ccccc21 (stereo not drawn) | inactive | inactive | inactive | inactive | inactive | inactive | – | – | – | –
10 | C=C(C)C1CCC2(C(=O)O)CCC3(C)C(CCC4C5(C)C(C=O)C(O)C(C)(C)C5CCC43C)C12 (stereo not drawn) | inactive | inactive | inactive | inactive | inactive | inactive | – | – | – | –
11 | CC1(C)CCC2(C(=O)OC3OC(COC4OC(CO)C(O)C(O)C4O)C(O)C(O)C3O)CCC3(C)C(=CCC4C5(C)CCC(OC6OCC(O)C(O)C6O)C(C)(C)C5CCC43C)C2C1O (stereo not drawn) | inactive | inactive | – | – | – | – | 0.58% [at 11.6 µM] | 122% [at 11.5 µM] | -1.73% [at 11.6 µM] | 18.7% [at 11.5 µM]
12 | CC(=O)O[C@@H]1CC2C(/C=C(\C)C(=O)[C@@]3(O)C[C@@H](C)[C@H](OC(=O)c4ccccc4)C3/C=C/1C)C2(C)C (stereo partly drawn) | inactive | inactive | inactive | inactive | inactive | inactive | – | – | – | –
13 | CN1CCN(S(=O)(=O)c2ccc(-c3cnc(N)c(C(=O)Nc4cccnc4)n3)cc2)CC1 | inactive | inactive | inactive | inactive | inactive | inactive | – | – | – | –
14 | Cc1ccccc1C(C(=O)NC1CCCCC1)N(C(=O)Cn1cnc2ccccc21)c1cccc(F)c1 (stereo not drawn) | inactive | inactive | inactive | inactive | inactive | inactive | – | – | – | –
15 | O=C(Nc1ccc(Cl)cc1)C1CCCN(C(=O)c2cccc(-c3ccco3)c2)C1 (stereo not drawn) | inactive | inactive | inactive | inactive | inactive | inactive | – | – | – | –
16 | Fc1ccc(CN2CCC(Nc3ccc(C(F)(F)F)nn3)CC2)cc1F | inactive | inactive | inactive | inactive | inactive | inactive | – | – | – | –
17 | COc1cc(-c2nc(N[C@H](CO)Cc3ccccc3)ccc2C(=O)NCCOc2ccccc2)cc(OC)c1OC | inactive | inactive | inactive | inactive | inactive | inactive | – | – | – | –
18 | CCCC(CCC)C(=O)Nc1ccn([C@@H]2O[C@H](CO)[C@@H](O)C2(F)F)c(=O)n1 | inactive | inactive | inactive | inactive | inactive | inactive | – | – | – | –
19 | CCc1cnc(N2CCC(c3nc(COc4ccc(-n5cnnn5)cc4)cs3)CC2)nc1 | inactive | inactive | inactive | inactive | inactive | inactive | – | – | – | –
20 | C=C1CCN([C@H](C)[C@](O)(Cn2cncn2)c2ccc(F)cc2F)CC1 | inactive | inactive | inactive | inactive | inactive | inactive | – | – | – | –
21 | O=C(NC1CCC1)c1ccc(C#Cc2cccc(F)c2)nc1 | inactive | inactive | inactive | inactive | inactive | inactive | – | – | – | –
22 | CC(=O)OC1CC(O)(C(C)C)C2C(OC(=O)c3ccc(O)cc3)C=C(C)C(=O)CC12C (stereo not drawn) | inactive | inactive | inactive | inactive | inactive | inactive | – | – | – | –
23 | Nc1c(S(=O)(=O)c2ccccc2)c2nc3ccccc3nc2n1-c1ccc(F)cc1 | 20.2 µM (active) | inactive | inactive | inactive | inactive | inactive | – | – | – | –
